# Results filed as inconclusive are left out. Calls of active or inactive are those of the source. The call rests on the fitted dose curve; in most records, active means well fitted cell-killing curve with a large enough effect in the repeat runs; inconclusive means weak or mixed curves, or effect the other way; inactive means flat fitted curve, though single readings scatter.
# Assay: cAMP Responsive Elements (CRE) small molecule antagonists, cell-based qHTS assay: qHTS cell viability counter screen (AID 2060913); further: nearly all actives have a fitted effect of over 40% in size
# Conditions: CRE-bla HEK293T viability, CellTiter-Glo luminescence, 5 h; series mostly up to 92.4 µM; viability change, negative = cytotoxic: at the top concentration
# How it was run: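 CRE-bla HEK293T cells (2,000/well, 18 h) given compound plus NKH477 0.25 uM final for 3 h at 37C; viability counter-screen by CellTiter-Glo luminescence in same wells after 30 min.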
# On the % scale 0 is the no-effect control and ±100 the full control effect; potency means the concentration at half of the fitted maximal effect.
Structure (SMILES),"viability change, negative = cytotoxic",Potency
Cc1cc(C)cc(OP(=O)(Oc2cc(C)cc(C)c2)Oc2cc(C)cc(C)c2)c1,-22.5% (inactive),–
C[C@@H]1O[C@@H](O[C@H]2C[C@@H](O)[C@]3(CO)[C@H]4[C@H](O)C[C@]5(C)[C@@H](C6=CC(=O)OC6)CC[C@]5(O)[C@@H]4CC[C@]3(O)C2)[C@H](O)[C@H](O)[C@H]1O,–,0.073 µM (active)
CCCSP(=S)(OCC)Oc1ccc(SC)cc1 (stereo not given),-10.1% (inactive),–
OC[C@@H](O)[C@H]1O[C@@H]2O[C@H](C(Cl)(Cl)Cl)O[C@@H]2[C@H]1O,–,inactive
O=[N+]([O-])c1cc(C(F)(F)F)cc([N+](=O)[O-])c1Cl,-8.62% (inactive),–
COc1nn(CSP(=S)(OC)OC)c(=O)s1,-10.4% (inactive),–
CCCCCCCCCC(CC)c1ccc(S(=O)(=O)O)cc1 (stereo not given),–,inactive
O=C(N[C@@H]1N=C(c2ccccc2F)c2cccc3c2N(CC3)C1=O)c1cc2ccccc2[nH]1,-1.16% [at 42.5 µM] (inactive),–
C[C@@H]1CC2=CC(=O)CC[C@@H]2[C@H]2CC[C@@]3(C)[C@@H](CC[C@]3(C)O)[C@@H]21,-7.29% [at 42.5 µM] (inactive),–
COC(=O)Cc1ccccc1,-2.79% (inactive),–
O=[N+]([O-])c1c(Cl)c(Cl)cc(Cl)c1Cl,0.21% (inactive),–
BrCCBr,–,inactive
OCC(O)CCl (stereo not given),–,inactive
ClC1=C(Cl)[C@]2(Cl)[C@@H]3[C@H]4C[C@H]([C@@H]5O[C@H]45)[C@@H]3[C@@]1(Cl)C2(Cl)Cl,-11.9% (inactive),–
S=C=Nc1cccc2ccccc12,1.23% (inactive),–
CCCCOC(=O)[C@@H](C)Oc1ccc(Oc2ccc(C#N)cc2F)cc1,-3.37% (inactive),–
Cn1cc[n+](C)c1 (tested in a mixture with another compound),15.4% (inactive),–
CC[N+]1(C)CCCC1,–,inactive
NC(=O)O,1.41% (inactive),–
CCOC(=O)[C@]1(c2ccccc2)Oc2ccccc2[C@@H]1N,-13.3% (inactive),–

Structure (SMILES),"viability change, negative = cytotoxic",Potency
CC(C)c1ccc(CO)cc1,–,inactive
CCCCCCCCCC[N+](C)(C)CCCCCCCCCC,–,30.6 µM (active)
ClCCCN1CCN(c2cccc(Cl)c2)CC1,-2.15% [at 42.5 µM] (inactive),–
CNC(=O)Oc1cc(C)c(N(C)C)c(C)c1,2.06% (inactive),–
COc1ccccc1N1CCNCC1,5.17% [at 42.5 µM] (inactive),–
CCCCOC(=O)c1ccccc1C(=O)OCCCC,–,inactive
NC(=O)c1ccc(N)nc1,4.37% (inactive),–
CC(C)CON=O,–,inactive
C[C@]12Cc3cn[nH]c3C[C@@H]1CC[C@@H]1[C@@H]2CC[C@@]2(C)[C@H]1CC[C@]2(C)O,0.0623% [at 42.5 µM] (inactive),–
ClCCOCOCCCl,13.2% (inactive),–
CC(=[OH+])/C=C(/C)[O-].CC(=[OH+])/C=C(\C)[O-].CC(=[OH+])/C=C(\C)[O-].[Fe],18% (inactive),–
Cc1ccc(N=CN(C)C=Nc2ccc(C)cc2C)c(C)c1,–,inactive
COC(C)(C)C,-15.8% (inactive),–
CCC[CH2][Sn]([CH2]CCC)([CH2]CCC)[CH2]CCC,-26% (inactive),–
BrCCCCCCBr,0.438% (inactive),–
CC(C)(C)NC[C@H](O)c1ccc(O)cc1Cl,-2.48% [at 42.5 µM] (inactive),–
ClC(Cl)=C(c1ccc(Cl)cc1)c1ccc(Cl)cc1,–,inactive
CC(C)[C@@H](Nc1ccc(C(F)(F)F)cc1Cl)C(=O)OC(C#N)c1cccc(Oc2ccccc2)c1 (stereo not given in full),-7.1% (inactive),–
OC(c1ccc(Cl)cc1)(c1ccc(Cl)cc1)c1cccnc1,-11% (inactive),–
O=C1c2ccccc2C(=O)C1C(=O)C(c1ccccc1)c1ccc(Cl)cc1 (stereo not given),-15% (inactive),–

# Source: PubChem BioAssay (Tox21)
